aSyn yeast inh – inhibitors of alpha-synuclein toxicity in yeast. Yeast expressing alpha-synuclein, growth rescue, BacTiter-Glo, 24 h. Potency, µM (highest dose often 46.1 µM), for the others: at the top dose growth rescue (activation), usual class: activators. 370,000 tested, 0.14% active; further: % of control where 0% means no effect; nearly all actives have a fitted effect of over 65% in size
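Readout is rescue of growth in alpha-synuclein-expressing yeast, so inhibitors of toxicity appear as activators. Growth after 24 hr at 30 deg C in galactose medium is quantified by luminescence.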
FUS yeast rescue – FUS proteinopathy suppression in yeast; Potency, µM (top dose mostly 76.6 µM), usual class: activators; S. cerevisiae FUS-expressing, growth rescue, OD600, 24 h; 390,000 tested, 0.24% active;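 further: plate controls were DMSO vehicle for no effect and reference control for full effect; nearly all actives have a fitted effect of over 55% in size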
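Compound concentration series was pinned onto galactose-induced FUS-expressing yeast seeded at OD 0.005. Plates sat 24hr at 30C; absorbance at 600 nm gave growth. DMSO served as background control.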
Abeta rescue – A-beta toxicity reversal in yeast; yeast expressing A-beta42, growth rescue, OD600, 48 h; response scale: 0% DMSO, 100% iron-clioquinol control; Potency, µM (top dose mostly 46.1 µM), hits mostly activators; 410,000 tested, 0.063% active; further: nearly all actives have a fitted effect of over 55% in size
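Yeast A-beta toxicity model in growth medium with pinned compounds, 48 h at 30 C; growth read as absorbance at 600 nm. Normalized to FeCl3/clioquinol equimolar mix (positive) and DMSO (negative).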
PTAP TSG101 blk – blocks PTAP/TSG101 interaction to inhibit HIV-1 budding. Q99816. Fluorescence polarization, FITC-PTAP peptide / Tsg101 binding. Potency, µM (titrated, usually from 115 µM), inactives show top-dose activity change, negative = inhibition, actives largely listed as inhibitors. 340,000 tested, under 10 active. AID 493005; active means well fitted inhibition curve with a large enough effect in the main read-out, with a control signal flat, not every such curve was filed as active; inconclusive means small, poorly fitted or top-dose-only effect, or effect the other way, or a change in a side signal; inactive means no such curve, though single readings can be large or run the other way; further: % of control where 0% means no effect
Target sequence (Q99816 whole entry, looked up): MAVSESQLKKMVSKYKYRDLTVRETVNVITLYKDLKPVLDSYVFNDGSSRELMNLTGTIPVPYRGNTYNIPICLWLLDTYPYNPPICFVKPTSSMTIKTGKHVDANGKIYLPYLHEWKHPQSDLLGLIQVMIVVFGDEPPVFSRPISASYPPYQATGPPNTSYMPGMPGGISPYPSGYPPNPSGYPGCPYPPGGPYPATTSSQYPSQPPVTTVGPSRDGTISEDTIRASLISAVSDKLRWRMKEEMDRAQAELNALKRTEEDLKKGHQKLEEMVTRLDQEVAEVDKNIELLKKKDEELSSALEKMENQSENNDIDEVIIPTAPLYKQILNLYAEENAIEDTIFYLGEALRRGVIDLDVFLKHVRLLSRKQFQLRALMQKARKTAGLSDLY
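Tsg101 binding domain (10 uM final) was mixed with compound and a FITC-labeled PTAP peptide (50 nM final) in HEPES pH 7.5 buffer with NaCl, Tween 20, EDTA and TCEP; fluorescence polarization was read after 20 min at r.t.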
TDP43 rescue – TDP-43 toxicity inhibition in yeast; TDP-43 expressing yeast growth rescue, BacTiter-Glo, 24 h; Potency, µM (series often up to 46.1 µM), without a hit: at the highest dose growth rescue (activation), most hits filed as activators; 410,000 tested, 1.8% active; AID 652104; further: % of control where 0% means no effect; nearly all actives have a fitted effect of over 50% in size
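Cell-based yeast growth screen: TDP-43 expression induced in galactose, inoculum OD600=0.02 after raffinose pregrowth to mid-log. Read-out BacTiter-Glo luminescence at 24 hr, 30 deg C; inhibition of toxicity seen as signal increase.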
An asterisk follows results filed as active; i = inactive; ? = inconclusive; . = not tested or not shown; [ ] = another dose, or the depositor's remark. A selection: hits, their analogues and other compounds. The true share with any hit is near 2.1%. Unless noted, the call rests on the fitted dose curve; in most records, active means well fitted curve in the direction sought with a large enough effect; inconclusive means small, poorly fitted or top-dose-only effect, or another doubt; inactive means no such curve, though single readings can be large; an effect the other way counts as inactive or inconclusive. Potency means the concentration at half of the fitted maximal effect.

SMILES	aSyn yeast inh	FUS yeast rescue	Abeta rescue	PTAP TSG101 blk	TDP43 rescue
CCN(CC)/[N+]([O-])=N/OCOC(=O)C(C)c1ccc2cc(OC(C)=O)ccc2c1 (centres undefined)	-4.0%	.	.	.	.
COc1cc(-c2cc3nc(NCCOc4ccccc4)ccn3n2)cc(OC)c1OC	-1.1%	?	i	.	31.6µM*
CC(C)N(C(=O)[C@H]1CC(CC(=O)NCC23CC4CC(CC(C4)C2)C3)C(=O)N2CCc3c([nH]c4ccccc34)[C@]12C)C(C)C (some centres undefined)	?	i	i	-1.7%	22.4µM*
CCOC(=O)c1ccc(NC(=O)CN(C)S(=O)(=O)c2ccc(Br)s2)cc1	3.4%	i	i	-2.5%	11.8%
COc1ccccc1NC(=O)Cn1nnc(-c2ccccc2NS(=O)(=O)c2ccccc2)n1	2.3%	.	i	-0.3%	-20.2%
COC(=O)c1ccccc1NC(=O)C1CCCN(C(=O)c2cnn(-c3ccc(F)cc3)c2-n2cccc2)C1 (centres undefined)	5.0%	i	i	.	35.5µM*
CCc1ccc2oc(-c3cc(N)ccc3O)nc2c1	-5.0%	i	i	-0.6%	?
O=C1c2ccccc2NC(c2ccc(-c3ccc(F)cc3)o2)N1O (centres undefined)	.	i	i	.	.
COc1cc(C(O)c2nc(-c3ccccc3)cs2)ccc1F (centres undefined)	?	i	i	.	0.0%
O=C(Nc1ccc(F)cc1)C(c1cc2ccccc2o1)N1CCN(C(=O)c2ccco2)CC1 (centres undefined)	0.8%	22.4µM*	i	.	-2.5%
CCn1c(/C=C/c2ccccc2)nc2ccccc2c1=O	-0.8%	i	i	-4.8%	35.5µM*
CC1Cc2ccccc2N1C(=S)NC1CCCC1 (centres undefined)	-5.6%	i	12.6µM*	-1.6%	?
Cc1ccc(-n2c(C3CC3c3ccc(Cl)cc3)n[nH]c2=S)cc1 (centres undefined)	-0.8%	i	i	-6.7%	-18.9%
Cc1ccc(C(=O)OCc2cc(=O)n3c(C)csc3n2)s1	-1.6%	i	i	-5.0%	22.4µM*
CC(=O)Nc1nonc1-c1nnc(SCc2ccccc2C)n1C	.	i	i	.	27.0%[9.22 µM]
Clc1ccc(C(c2ccccc2)c2c[nH]c3ccccc23)s1 (centres undefined)	-36.0%	i	i	.	20µM*
Cc1c(C(=O)N2CCN(CC(=O)Nc3ccccc3Cl)CC2)oc2ccc(Br)cc12	-5.5%	i	i	-0.8%	12.6µM*
Cc1ccc(-c2cn3cccnc3n2)cc1NC(=O)Cc1ccccc1	.	i	i	.	-29.1%
O=C(COC(=O)C1CC1)Nc1ccc(Cl)cn1	-2.8%	i	i	-4.7%	21.0%
COC(=O)c1cc2sccc2n1CC(=O)Nc1ccc(OC)c(OC)c1	.	i	i	.	17.9%
N#Cc1ccc(C(=O)NC(=S)NC2CCCCC2)cc1	-8.7%	i	?	-0.1%	22.4µM*
Clc1ccc(-c2nnc(CSc3nnc(-c4cccs4)n3Cc3ccccc3)o2)cc1	?	?	i	-6.2%	17.8µM*
COc1c(C)cccc1C(=O)Nc1cccc2ccc(C)nc12	.	i	i	.	22.4µM*
Cc1cc(-c2nc3cccnc3s2)ccc1NS(=O)(=O)c1ccc2c(c1)OCCO2	3.4%	i	i	-0.2%	1.2%
COc1ccc(S(=O)(=O)N(C)C[C@@H]2Oc3c(NC(=O)Nc4ccccc4)cccc3C(=O)N([C@@H](C)CO)C[C@H]2C)cc1	.	15.8µM*	.	.	.
SMILES	aSyn yeast inh	FUS yeast rescue	Abeta rescue	PTAP TSG101 blk	TDP43 rescue
COc1ccc(-c2ccc3c(N)c(C(=O)NCc4ccc(C)cc4)sc3n2)cc1	.	i	i	.	3.3%
O=C(COC(=O)CCC1CCCC1)Nc1ccc(F)cc1	-8.3%	.	i	-7.0%	17.1%
O=C(c1noc2c1CCCCC2)N1CCN(c2cccc(Cl)c2)CC1	.	i	i	.	8.91µM*
CCc1nnc(NC(=O)C2Cc3ccccc3CN2S(=O)(=O)c2ccc(C)cc2)s1 (centres undefined)	0.7%	14.1µM*	i	-2.0%	16.9%
Cc1nn2c(-c3ccccc3)nnc2c2ccccc12	?	i	i	-6.7%	17.8µM*
COc1ccc(NC(=O)CN2C(=O)C3(SCC(=O)N3c3cccc(OC)c3)c3ccccc32)cc1 (centres undefined)	-0.2%	i	i	.	18.4%
S=C(NCC1(c2ccccc2)CCCC1)Nc1ccccc1	7.6%	i	5.01µM*	1.4%	?
COCCCN=C(c1ccco1)n1c(=S)nc(-c2ccco2)n(CCCOC)c1=S	-27.4%	28.2µM*	i	-9.5%	-15.5%
O=C(CSc1cnc2ccccc2n1)c1ccc(F)cc1	2.7%	i	i	-3.7%	17.8µM*
O=C1c2ccccc2NC(c2cn[nH]c2-c2ccc(Cl)cc2)N1O (centres undefined)	-15.9%	25.1µM*	i	-1.4%	-4.1%
C(=N\n1cnnc1)/c1ccc(OCc2cccc3ccccc23)cc1	15.8%	i	i	-2.9%	12.6µM*
CC(C)(C)OC(=O)C[C@@H]1C/C=C\C[C@@H](CC(=O)N(CCO)Cc2ccccc2)C(=O)N[C@H](Cc2c[nH]c3ccccc23)COC1=O	2.3%	?	i	.	18.6%
CCOC(=O)C1(C)CCCN1C(=O)c1ccc(C(F)(F)F)nc1C (centres undefined)	1.7%	i	i	.	19.5%
CCOCCCNC(=O)C1CCN(S(=O)(=O)c2cc3c(cc2Br)CCN3C(=O)CC)CC1	.	i	.	.	.
Nc1ccc(/C=C/c2cc(Cl)nc3ccccc23)cc1	17.9%	.	.	.	.
COc1cc(/C=C/C(=O)c2ccc(O)cc2)ccc1OCC#N	1.1%	.	i	0.5%	-9.2%
COc1ccc(C2CC(c3ccccc3C(F)(F)F)=NN2c2ccc(S(N)(=O)=O)cc2)cc1 (centres undefined)	5.2%	i	i	-1.5%	15.3%
O=C(Nc1c(-c2ccc3c(c2)OCO3)[nH][nH]c1=O)c1cccc(C(F)(F)F)c1	5.5%	i	i	.	-6.1%
Fc1ccc(Nc2ncnc3c2nc2n3CCCCC2)c(F)c1	.	i	i	.	11.2µM*
C[C@H]1[C@@H](OC(=O)N2CCCC2)CC[C@@]23CCCN2C(=O)CCC[C@@H]13	.	i	.	.	.
COc1ccc(CNC(=O)Cn2c(=O)nc(-c3ccccc3F)c3cc(Cl)ccc32)cc1	.	i	i	.	16.5%
CCOC(=O)C(=CNc1cccc(N)n1)C(=O)OCC	2.4%	i	i	-3.1%	15.5%
CCOC(=O)C1=CCN(S(=O)(=O)c2ccc(F)cc2)C1c1ccc(Br)cc1 (centres undefined)	23.8%	i	i	.	35.5µM*
CCOC(=O)N/N=C/c1c(C)nn(-c2cccc(C(F)(F)F)c2)c1Cl	-22.5%	i	?	-1.1%	12.6µM*

Source: PubChem BioAssay
